# In ChEMBL document CHEMBL3988442, “University of Dundee, Small-Polar-MMV Screening Library” (2021):
# Key:
# [1] = target: T1, Aspartate--tRNA(Asp/Asn) ligase (Mycobacterium tuberculosis (strain ATCC 25618 / H37Rv)) (UniProt P9WFW3); test: Assay for Asp RNA synthetase-1 from Mycobacterium tuberculosis; format: functional; design: scale not given: direction of the effect not stated beside the values; details: 30 µM; also: in the data most compounds retested in dose-response had high values
# T1 sequence (whole entry): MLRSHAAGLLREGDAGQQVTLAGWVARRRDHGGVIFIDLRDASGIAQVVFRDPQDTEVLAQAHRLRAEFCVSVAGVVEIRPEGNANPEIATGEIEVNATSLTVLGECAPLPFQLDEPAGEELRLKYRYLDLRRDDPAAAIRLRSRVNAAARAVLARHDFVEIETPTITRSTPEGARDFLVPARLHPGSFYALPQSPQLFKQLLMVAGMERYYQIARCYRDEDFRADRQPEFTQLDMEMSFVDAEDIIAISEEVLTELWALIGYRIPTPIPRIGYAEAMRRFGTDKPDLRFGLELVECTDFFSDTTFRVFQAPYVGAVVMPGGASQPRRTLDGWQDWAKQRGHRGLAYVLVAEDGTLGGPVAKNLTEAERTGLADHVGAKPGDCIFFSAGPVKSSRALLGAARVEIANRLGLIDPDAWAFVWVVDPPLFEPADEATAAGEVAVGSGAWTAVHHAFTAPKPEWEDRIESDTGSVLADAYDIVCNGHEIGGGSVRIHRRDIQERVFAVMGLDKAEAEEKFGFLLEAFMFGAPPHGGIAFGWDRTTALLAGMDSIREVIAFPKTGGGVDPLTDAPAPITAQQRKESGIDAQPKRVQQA
# [2] = target: Shiga toxin 2 (Escherichia coli O157:H7) (UniProt P09385+P09386); test: E. coli 0.157:H7 Shiga Toxin SOP - stx2 screening assay; format: functional; design: scale not given: direction of the effect not stated beside the values; details: 30 µM
SMILES,Percent Effect [1],Percent Effect [2]
CC1(C(=O)N2CCOCC2)CN(Cc2ccccc2F)CCO1 (centres undefined),-0.309%,1.31%
O=C(CN1CCCCC1Cn1cncn1)NCCc1ccc(F)cc1 (centres undefined),3.25%,-5.15%
O=C(c1cccc(N2CCCC2=O)c1)N1CCCC(n2cncn2)C1 (centres undefined),-4.55%,17.8%
Cc1nn(C)c(C)c1C(C)NC(=O)Nc1cccnc1N1CCCC1 (centres undefined),-3.63%,10.7%
Cc1nn(CC(=O)N2CCN(c3ccncc3)CC2)c(C)c1Cl,0.15%,-36.1%
CN(Cc1ccco1)[C@@H]1CN(C(=O)c2ccnnc2)[C@@H]2CCCO[C@H]12,-2.73%,-1.33%
CCn1nc(C)c2ncnc(NCC(=O)N3CCOCC3)c21,-3.08%,-16.4%
CC(=O)N(Cc1ncc(C(C)C)o1)C1CCN(Cc2ncc[nH]2)C1 (centres undefined),5.3%,10.9%
COc1cccc(CN(C)C(=O)CN2CC(n3nc(C)cc3C)C2)c1,1.62%,-22.3%
O=C(NCc1ccccn1)NC1CCOc2ccccc21 (centres undefined),-6.21%,-20.3%
CCOC(=O)[C@]12CCCN(Cc3nccs3)C[C@H]1CN(CCN(C)C)C2,6.19%,-7.56%
Cc1ccn(-c2ccccc2NCc2ccccn2)n1,0.661%,4.81%
COc1ccc(CN2C[C@@H](OCc3csc(C)n3)[C@H]3COC[C@H]32)cc1,-1.16%,-12.3%
CCCn1nc2c(cc1=O)CN(CC(=O)Nc1ccncc1)CC2,2.52%,-19.5%
CC1CCN(CCNC(=O)C2CCN(S(N)(=O)=O)CC2)CC1,1.78%,0.821%
CC(C)n1ccnc1C1CCN(C(=O)c2cc[nH]n2)CC1,-0.496%,14.3%
CCC(=O)N1CCc2nc3cc(OC)c(OC)cc3c(=O)n2CC1,-5.4%,-7.9%
COCCN1CCCC12CCN(C(=O)CC1CCCC1)CC2,-1.62%,-6.17%
N#Cc1cc(NC(=O)c2ccccc2)ccc1N1CCC(O)CC1,-1.51%,-18.7%
Cc1nc(C2CCCN2CC(=O)NCCc2ccsc2)no1 (centres undefined),1.22%,-9.77%
Cc1nc(C)n(CC2CCCN(Cc3nc(C4CC4)no3)C2)n1 (centres undefined),4.92%,7.13%
Cc1nc(C)c2c(n1)CCN(C(=O)CC1CC1)CC2,-2.64%,-5.99%
CC1c2ncc(Cn3cncn3)n2CCN1C(=O)C1CCOCC1 (centres undefined),3.23%,-10.6%
CCNc1cc2c(nn1)CCN(C(=O)CC1CCCCC1)C2,-7.97%,-4.17%
Cc1cc(-c2cnn(CCNC(=O)C3CC3)c2C2CC2)on1,0.838%,64.1%
CCc1noc(C(C)N(C)CC(=O)Nc2cccc(C)n2)n1 (centres undefined),-1.61%,-14.2%

SMILES,Percent Effect [1],Percent Effect [2]
CN(C)Cc1ccc(C2CCCCN2C(=O)c2cc(C3CC3)n[nH]2)cc1 (centres undefined),-1.82%,2.95%
COc1ccc(CCN2CCc3c(nc(C4CC4)n3C)C2)cc1,4.19%,-51.7%
N#Cc1ccnc(N2CCN(Cc3cccc(F)c3)CC2)c1,-3.46%,12.2%
CCn1ccnc1CN1CCN(CC(O)c2ccccc2)CC1 (centres undefined),-5.63%,-31%
CO[C@H]1CCN(c2ccc(C)nn2)[C@H]1Cc1cnn(C)c1,1.39%,3.96%
CN(C)CCCn1ccnc1C1CCCN(c2cc(N)ncn2)C1 (centres undefined),-0.232%,1.04%
CN(C)C(=O)CN1CCCCC1c1nc(N)ncc1-c1cccc(F)c1 (centres undefined),-1.78%,-2.08%
Cc1nc(N2CCOCC2)nc2c1CCN(Cc1cccnc1)CC2,2.91%,-7%
CC(C(=O)NCCN1CCCCCC1)n1cncn1 (centres undefined),-4.21%,-27.3%
Cn1ccnc1CN1CCCC(Cc2ccccn2)C1 (centres undefined),-2.49%,-6.98%
CN(CCn1nc2ccccn2c1=O)CC(=O)NC1CC1,-5.57%,-5.23%
CSc1ccc(Cl)c(C(=O)N2CCCC(CNS(C)(=O)=O)C2)c1 (centres undefined),2.82%,-37.8%
Cc1csc(N2CCN(C(=O)CCC(=O)c3ccc(C)s3)CC2)n1,-2.27%,8.56%
Cc1ncc(CN(C)C2CCCN(Cc3noc(C4CC4)n3)C2)s1 (centres undefined),-2.9%,11.1%
CC(C)Nc1nc(N2CCOCC2)nc2c1CN(Cc1ccoc1)CC2,-5.4%,4.99%
O=c1[nH]c(CN(Cc2ccco2)C2CCCC2)nc2ccccc12,-3.64%,-24.3%
CSc1ncccc1C(=O)NCc1ccc(CS(=O)(=O)NC(C)C)cc1,4%,6.55%
Cc1cc(CN2CC[C@H]3C(=O)N(c4ccccc4)CCO[C@H]3C2)no1,-4.96%,-8.26%
COc1cccc2c1OCC(C(=O)NC1CCN(S(C)(=O)=O)CC1)C2 (centres undefined),-3.65%,11.1%
Cc1nn(C)cc1CCC(=O)N1CCCC(n2cncn2)C1 (centres undefined),-2.1%,12.3%
CCN(CC)C(=O)CCNc1cncc(-n2nc(C)cc2C)n1,1.51%,-34.2%
CCc1nc(C2CCCN(C(=O)CCn3ccccc3=O)C2)no1 (centres undefined),-0.767%,7.71%
COCCN1CCc2cc(C(=O)N(C)C)c(NC(C)C)nc2CC1,-1.31%,-20%
O=C(NCc1cccnc1)C1=NN(c2ccccc2)C(=O)CN1,14.8%,-1.16%
Cc1nc(CN(C)C2CCN(Cc3sc(C)nc3C)C2)no1 (centres undefined),0.197%,-0.768%
COc1ncc(-c2nccn2CCN(C)C)cn1,-0.836%,-6.87%

SMILES,Percent Effect [1],Percent Effect [2]
Cn1c(C2CC2)nc2c1CCN(CCOc1ccc(C#N)cc1)C2,3.25%,-7.77%
Cc1cccc(NC2CCN(C(=O)Nc3cc(F)cc(F)c3)CC2)n1,-4.31%,-78.9%
CC(=O)N1CCC2(CCCN(Cc3ccc(Cl)c(C(F)(F)F)c3)C2)C1 (centres undefined),6.54%,4.87%
CCN1CCN(c2ccc(F)cc2C(C)NCc2noc(C)n2)CC1 (centres undefined),-3.26%,-6.75%
Cc1ccsc1C(=O)N1CC(C(=O)N2CCOCC2)C2(CCOCC2)C1 (centres undefined),7.88%,-8.92%
O=S(=O)(N(Cc1ccccn1)C1CC1)N1CCCC1c1ccco1 (centres undefined),2.62%,-10.3%
CN1CCCC1CNC(=O)CCCOCc1ccccc1 (centres undefined),0.589%,23.4%
CC(COc1ccc(F)cc1F)NC(=O)NCCN1CCOCC1 (centres undefined),-1.71%,-3.82%
Cc1nc[nH]c1-c1nc2cc(S(=O)(=O)N3CCCC3)ccc2n1C,1.21%,0.151%
CO[C@H]1CCN(S(=O)(=O)c2cn(C)cn2)[C@H]1Cc1cnn(C)c1,7.16%,5.54%
c1cnn(C2CN(Cc3nc(-c4ccsc4)no3)C2)c1,-1.81%,23%
Cc1ccc(NC(=O)N2CCOC(C)C2)cc1Cl (centres undefined),0.866%,1.77%
COc1nn(C)c2c1CCCN(C(=O)c1ccccc1)C2,-0.268%,-9.13%
COc1ccccc1Oc1ncccc1CNC(=O)C(C)N1CCCC1 (centres undefined),-0.0279%,6.37%
CCc1nccn1-c1cncc(C2CCCN2Cc2cccnc2)n1 (centres undefined),5.87%,-37.2%
Cn1ccnc1CN1CCN(CC(O)c2ccco2)CC1 (centres undefined),4.07%,20%
CC(C)OCCOCc1cccc(NC(=O)NCCn2ccnc2)c1,2.56%,-31.1%
Cc1cnn(C2CCCN(C(=O)c3cc(C)sc3C)C2)c1 (centres undefined),-4.82%,-24.8%
c1cnn(Cc2nnc3n2CCCN(CC2CCOCC2)C3)c1,2.52%,18.5%
CN(C)c1cc(C(=O)N2CCCC(n3cccn3)C2)ccn1 (centres undefined),-2.86%,-7.48%
O=C(O)[C@@H]1CN(C(=O)c2ccc3[nH]nnc3c2)C[C@H]1c1cccc(F)c1,-0.0228%,-15.6%
CCN(CC)C(=O)Nc1cc2c(cc1SC)OCCO2,-1.51%,12%
CNCC(=O)N1CCC(c2ccnc(Nc3ccc(C)cn3)n2)C1 (centres undefined),2.93%,-58.2%
CNc1cc2c(nn1)CCN(C(=O)c1cccc3c1OCO3)C2,-7.31%,1.76%
CC(=O)N1CCOC(c2cc(N3CC(O)C3)nc(C)n2)C1 (centres undefined),-3.6%,6.14%
Cc1cnn(CC2CCCN2CC(=O)Nc2cc(C(C)(C)C)no2)c1 (centres undefined),0.278%,-37.5%

SMILES,Percent Effect [1],Percent Effect [2]
Cc1noc([C@H]2C[C@H]3OCC[C@H]3N(S(=O)(=O)C3CC3)C2)n1,0.456%,19.9%
Cc1ccc(OCC(=O)NS(=O)(=O)c2c(C)noc2C)cc1C,-4.32%,-54.6%
COc1cn(-c2ccccc2)nc1C(=O)NCCCN1CCCC(C)C1 (centres undefined),-1.18%,7%
CCC1(CO)CCCN(c2ncccc2C#N)C1 (centres undefined),-1.73%,-8.75%
Cc1ccc(NC(=O)Cn2cc(I)cn2)cc1,1.25%,-45.6%
CN(C)S(=O)(=O)N1CCC2(CCCN(Cc3ccc(F)cc3)C2=O)C1 (centres undefined),-2.05%,-20.5%
CC(=O)N1CCC(C(=O)NCCN2CCC(C)CC2)CC1,0.167%,0.682%
c1cnn(CCNCc2nnc(C3CC3)o2)c1,-0.343%,-28.3%
O=C(c1cccc2[nH]ncc12)N1CCCC1c1noc(C2CC2)n1 (centres undefined),-4.54%,0.232%
CN1C(=O)C[C@@H]2[C@@H]1CCN2C(=O)c1ccc[nH]1,-4.63%,-6.89%
Cc1nccn1Cc1nnc(C2CCCN(Cc3cccnc3)C2)n1C (centres undefined),-2.79%,4.73%
CC(=O)NCC(=O)N1Cc2nccn2CC(CN2CCCC2)C1 (centres undefined),-4.29%,2.69%
CCOCC1CN(Cc2ccoc2)Cc2ncn(CC3CC3)c21 (centres undefined),0.605%,-8.58%
O=C(Nc1cccnc1)[C@H]1CO[C@H]2CCN(c3ncc(F)cn3)C[C@H]2C1,0.524%,-22.2%
COc1ccccc1N1CCC(CNCc2cccc(O)c2)C1 (centres undefined),2.22%,-10.3%
CCc1ccc(CNC(=O)N2CCN(Cc3cc(C)no3)CC2)s1,12%,27%
CCOCCCNC(=O)c1cc(C(C)C)nc(N2CCCCCC2)n1,1.1%,-56.1%
CC(C)CN1CCC2(C=C(C(=O)N3CCCC3)c3ccccc32)CC1,0.582%,-8.02%
O=C(Cn1cc(C(=O)O)ccc1=O)Nc1ccc(Cl)cc1F,-4.96%,-33.4%
COc1cc(CNCCc2nc(C)cs2)cc2c1OCCO2,-4.99%,14.4%
CC(Cn1cccn1)NC(=O)NCCc1cnn(C)c1 (centres undefined),-2.54%,-3.5%
O=C(c1ccc2c(c1)OCO2)N1CCCC(n2cccn2)C1 (centres undefined),4.23%,23.2%
Cc1noc(C)c1C(=O)NCC(O)c1ccc(F)cc1F (centres undefined),-2.01%,20.4%
Cc1cnc2n(c1=O)C(CC(=O)NCc1cc(-c3cccs3)on1)CS2 (centres undefined),1.62%,-30.9%
